Read-out in experiment [1]: Interleukin-8 (IL8), CXCL8 (gene 3576)
Kind of experiment: BSK_CASM3C_IL8: BioMAP Diversity Plus: CASM3C Assay for Interleukin-8 (IL8) Biomarker Activity (AID 2283042).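 Note: IL-8 protein level quantified by ELISA.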 The settings on record: primary human coronary artery smooth muscle cells; actives raise or lower the signal.

Read-out in experiment [2]: Human Leukocyte Antigen - DR isotype (HLADR), HLA-DRA (gene 3122)
Kind of experiment: BSK_CASM3C_HLADR: BioMAP Diversity Plus: CASM3C Assay for Human Leukocyte Antigen - DR isotype (HLADR) Biomarker Activity (AID 2283043).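 Note: cell-surface HLA-DR protein level quantified by ELISA.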 The settings on record: primary human coronary artery smooth muscle cells; actives raise or lower the signal.

Read-out in experiment [3]: Macrophage colony-stimulating factor (MCSF), CSF1 (gene 1435)
Kind of experiment: BSK_CASM3C_MCSF: BioMAP Diversity Plus: CASM3C Assay for Macrophage colony-stimulating factor (MCSF) Biomarker Activity (AID 2283044).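 Note: M-CSF protein amount quantified by ELISA after 24 h exposure.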 The following applies: primary human coronary artery smooth muscle cells; actives raise or lower the signal.

Read-out in experiment [4]: Low-density lipoprotein receptor (LDLR), LDLR (gene 3949)
Kind of experiment: BSK_CASM3C_LDLR: BioMAP Diversity Plus: CASM3C Assay for Low-density lipoprotein receptor (LDLR) Biomarker Activity (AID 2283045).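 Note: LDLR protein level on the cell surface quantified by ELISA.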 The following applies: primary human coronary artery smooth muscle cells; actives raise or lower the signal.

Read-out in experiment [5]: Monocyte Chemoattractant Protein-1 (MCP1), CCL2 (gene 6347)
Nature of the experiment: BSK_CASM3C_MCP1: BioMAP Diversity Plus: CASM3C Assay for Monocyte Chemoattractant Protein-1 (MCP1) Biomarker Activity (AID 2283046).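 Note: MCP-1 level quantified by ELISA 24 h after dosing.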 The following applies: primary human coronary artery smooth muscle cells; actives raise or lower the signal.

Experiment [6] can be described thus: BSK_CASM3C_Proliferation: Cell Proliferation Assessment in the BioMAP Diversity Plus: CASM3C Assay (AID 2283047).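 Note: sulforhodamine B total protein stain as relative cell number at 560 nm; sub-confluent cells exposed 48 h before staining; fitted both ways against DMSO so gain or loss of cell number.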 The following applies: primary human coronary artery smooth muscle cells.
Read-out in experiment [7]: Monokine induced gamma interferon (MIG), CXCL9 (gene 4283)
Kind of experiment: BSK_CASM3C_MIG: BioMAP Diversity Plus: CASM3C Assay for Monokine induced gamma interferon (MIG) Biomarker Activity (AID 2283048).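 Note: MIG protein level measured by ELISA.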 The following applies: primary human coronary artery smooth muscle cells; actives raise or lower the signal.

Read-out in experiment [8]: serum amyloid A (SAA), SAA1 (gene 6288)
Kind of experiment: BSK_CASM3C_SAA: BioMAP Diversity Plus: CASM3C Assay for serum amyloid A (SAA) Biomarker Activity (AID 2283049).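 Note: SAA protein level quantified by ELISA.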 The following applies: primary human coronary artery smooth muscle cells; actives raise or lower the signal.

The nature of experiment [9]: BSK_CASM3C_SRB: Viability Assessment in the BioMAP Diversity Plus: CASM3C Assay (AID 2283050).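 Note: total protein by SRB staining as cytotoxicity measure in parallel cultures; cells exposed to compound for 24 h.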 The following applies: primary human coronary artery smooth muscle cells.
Read-out in experiment [10]: Thrombomodulin, THBD (gene 7056)
Nature of the experiment: BSK_CASM3C_Thrombomodulin: BioMAP Diversity Plus: CASM3C Assay for Thrombomodulin Biomarker Activity (AID 2283051).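 Note: thrombomodulin protein level measured by ELISA 24 h after dosing.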 The settings on record: primary human coronary artery smooth muscle cells; actives raise or lower the signal.

Values joined by “and” are separate entries in the source; they are usually repeats but may differ in a detail not shown here. Equal entries are not always repeated. More than one record can exist for a structure, and the calls need not agree. Active and inactive are the calls of the source. Rule for the calls: active = hit-call score of the fitted dose curve at least 0.9, where 1 is the maximum; inactive = score below 0.9.

Regarding `CCC(O)=C1C(=O)CC(C(=O)O)CC1=O` (stereo unspecified), the outcome in experiment [1], in experiment [2], in experiment [3], in experiment [4], in experiment [5] and in experiment [6] was inactive. In addition, the result in [7], in [8], in experiment [9] and in [10] was inactive.

With `Cc1nn(C)c(Oc2ccccc2)c1C=NOCc1ccc(C(=O)OC(C)(C)C)cc1`, the outcome in experiment [1], in experiment [2], in experiment [3], in experiment [4], in experiment [5] and in experiment [7] was inactive. Further, the outcome in experiment [8] and in [9] was inactive. Moreover, the half-maximal activity concentration (AC50) (in general, the concentration at which the activity in the assay is half-maximal) in experiment [6] was 20 µM (active); in [10] it was 16.3 µM (active).

With `COC(=O)CSc1cc(N=c2sc(=O)n3n2CCCC3)c(F)cc1Cl`, the outcome in experiment [1], in [2], in [4], in experiment [5], in experiment [7] and in experiment [8] was inactive. Also, the outcome in [9] and in experiment [10] was inactive. Also, the AC50 was 3.97 µM (active) in experiment [3] and 29.6 µM (active) in [6].

Take `CCCCC(CC)COC(=O)c1ccccc1C(=O)O` (stereo unspecified): the outcome in experiment [1], in [2], in experiment [3], in experiment [4], in experiment [5] and in experiment [6] was inactive. Further, the result in experiment [7], in experiment [8], in experiment [9] and in [10] was inactive.

Turning to `COCCO`, the result in [1], in experiment [2], in experiment [3], in experiment [4], in [5] and in experiment [6] was inactive. In addition, the result in [7], in [8], in [9] and in experiment [10] was inactive.

Take `S=C(S)NCCNC(=S)S.[Mn+2].[S-]C([S-])=NCCN=C([S-])[S-].[Zn+2]`: the result in experiment [1], in [2], in experiment [3], in experiment [4], in experiment [5] and in experiment [6] was inactive. Further, the outcome in experiment [7], in [8], in [9] and in experiment [10] was inactive. For the same molecule, the concentration at half-maximal activity (AC50) in experiment [2] is 10 µM (active); in experiment [3], 5.89 µM (active); in experiment [4], 10 µM (active) and 5.32 µM (active); in experiment [6], 14.2 µM (active) [middle of 4 runs].

With `C#CCOC(=O)[C@@H](C)Oc1ccc(Oc2ncc(Cl)cc2F)cc1`, the result in [1], in [2], in [3], in experiment [4], in [5] and in experiment [6] was inactive. Also, the outcome in experiment [7], in experiment [8], in experiment [9] and in experiment [10] was inactive.

Regarding `CCOC(=O)[C@H](C)Oc1ccc(Oc2nc3ccc(Cl)cc3o2)cc1`, the result in [1], in experiment [2], in experiment [3], in experiment [4], in experiment [5] and in [6] was inactive. For the same molecule, the outcome in experiment [7], in experiment [8], in experiment [9] and in [10] was inactive.

As to `N#CSCSc1nc2ccccc2s1`, the AC50 in experiment [1] is 10.8 µM (active) and 31.2 µM (active); in experiment [2], 2.62 µM (active) and 36.7 µM (active); in experiment [3], 6.33 µM (active) and 26.9 µM (active); in [4], 8.61 µM (active); in experiment [5], 9.06 µM (active) and 29.6 µM (active); in [6], 1.33 µM (active) and 5.49 µM (active). For the same molecule, the AC50 in [7] was 7.5 µM (active) and 18.8 µM (active); in experiment [8] it was 4.93 µM (active) and 33.5 µM (active); in experiment [9], 11.9 µM (active) and 31.5 µM (active); in experiment [10], 36.7 µM (active). Also, the outcome in experiment [4] and in experiment [10] was inactive.

Consider `COC(=O)c1c(Cl)nn(C)c1S(=O)(=O)NC(=O)Nc1nc(OC)cc(OC)n1`, for which the outcome in experiment [1], in experiment [2], in experiment [3], in [4], in experiment [5] and in experiment [6] was inactive. For the same molecule, the result in experiment [7], in experiment [8], in experiment [9] and in [10] was inactive.

In the case of `C#C[C@]1(O)CC[C@H]2[C@@H]3CCC4=CC(=O)CC[C@@H]4[C@H]3CC[C@@]21CC`, the result in experiment [1], in experiment [2], in experiment [3], in [4], in experiment [5] and in [6] was inactive. For the same molecule, the outcome in [7], in experiment [9] and in experiment [10] was inactive. For the same molecule, the half-maximal activity concentration (AC50) in [8] was 6.06 µM (active).

Turning to `CCCCOCCOCCOCc1cc2c(cc1CCC)OCO2`, the outcome in experiment [1], in [2], in experiment [3], in [4], in [5] and in experiment [6] was inactive. The result in [7], in experiment [8], in experiment [9] and in experiment [10] was inactive.

Take `c1ccc2[nH]c(-c3cscn3)nc2c1`: the outcome in [1], in experiment [2], in experiment [3], in [4], in experiment [5] and in experiment [6] was inactive. The result in [7], in [8], in experiment [9] and in experiment [10] was inactive.

For `O=C(c1ccc(O)cc1O)c1ccc(O)cc1O`, the result in [1], in experiment [2], in experiment [3], in [4], in [5] and in experiment [6] was inactive. Further, the outcome in experiment [7], in experiment [8], in experiment [9] and in experiment [10] was inactive.

Consider `CCOC(=O)NCCOc1ccc(Oc2ccccc2)cc1`, for which the outcome in experiment [1], in [2], in experiment [3], in experiment [4], in experiment [5] and in experiment [7] was inactive. Also, the outcome in experiment [8], in experiment [9] and in [10] was inactive. In experiment [6], the half-maximal activity concentration (AC50) was 7.68 µM (active).

Values taken from PubChem BioAssay (EPA / NIEHS).
